# Results: the supplement of paper PMC6089552
# Among all 3,200 compounds or so, about 300 (9.4%) showed activity. This excerpt belongs to a sample that is enriched for actives. A number with no mark means an inactive call.
# System: A673/TR/shEF
# Assay: cell viability (LOESS-normalised, relative to median of negative controls) (log2 ratio); higher = more viable cells (less compound effect), active = hit call of the paper (over 3 MAD below the median)
# Settings: treatment time: 72 h
# Procedure, shortened: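 A673/TR/shEF Ewing sarcoma cells (1,500 per well, 384-well plates) were grown with or without doxycycline to induce EWS-FLI1 shRNA knockdown, starting 24 h before compounds. Library compounds at two or more concentrations, with DMSO controls, were added for three days. Cell viability was read by CellTiter-Glo luminescence on an Envision reader, then LOESS-corrected per plate, divided by the median of negative controls and log2-transformed. Hits were wells at least three median absolute deviations from the median of all screened wells.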
# [1] = 0.25 µM, library screen: screen1, EWS-FLI1 expression: high (no doxycycline)
# [2] = 0.25 µM, library screen: screen1, EWS-FLI1 expression: low (doxycycline-induced shRNA knockdown)
# [3] = 2.5 µM, library screen: screen1, EWS-FLI1 expression: high (no doxycycline)
# [4] = 2.5 µM, library screen: screen1, EWS-FLI1 expression: low (doxycycline-induced shRNA knockdown)
# [5] = 0.25 µM, library screen: screen2, EWS-FLI1 expression: high (no doxycycline)
# [6] = 0.25 µM, library screen: screen2, EWS-FLI1 expression: low (doxycycline-induced shRNA knockdown)
# [7] = 2.5 µM, library screen: screen2, EWS-FLI1 expression: high (no doxycycline)
# [8] = 2.5 µM, library screen: screen2, EWS-FLI1 expression: low (doxycycline-induced shRNA knockdown)
smiles,measurement,setting,value
O=c1c(-c2ccccc2)coc2cc(O)cc(O)c12,cell viability (log2),[1],-0.0366
same,cell viability (log2),[2],0.014
same,cell viability (log2),[3],0.0821
same,cell viability (log2),[4],0.099
CC(C)N1C(=O)/C(=C\c2ccco2)SC1=S,cell viability (log2),[1],0.136
same,cell viability (log2),[2],0.0809
same,cell viability (log2),[3],0.114
same,cell viability (log2),[4],0.139
O=C(O[C@@H]1Cc2c(O)cc(O)cc2O[C@@H]1c1cc2cc([C@H]3Oc4cc(O)cc(O)c4C[C@H]3O)cc(=O)c(O)c2c(O)c1O)c1cc(O)c(O)c(O)c1,cell viability (log2),[1],0.115
same,cell viability (log2),[2],0.032
same,cell viability (log2),[3],0.00601
same,cell viability (log2),[4],-0.0597
COC(=O)c1cc(=O)c(O)c2c(O)c(O)ccc2c1,cell viability (log2),[1],0.103
same,cell viability (log2),[2],0.0315
same,cell viability (log2),[3],0.145
same,cell viability (log2),[4],0.0325
COc1cc2cccc(OC)c(=O)c2c(OC)c1OC,cell viability (log2),[1],0.0955
same,cell viability (log2),[2],0.0427
same,cell viability (log2),[3],0.109
same,cell viability (log2),[4],0.0214
COC(=O)c1cc(OC)c(=O)c2c(OC)c(OC)ccc2c1,cell viability (log2),[1],-0.0869 (active)
same,cell viability (log2),[2],0.0503
same,cell viability (log2),[3],0.0906
same,cell viability (log2),[4],-0.0346
COc1ccccc1NC(=O)C1=C(C)NC(=O)NC1c1cccc(Cl)c1 (stereo unspecified),cell viability (log2),[1],0.0986
same,cell viability (log2),[2],0.0367
same,cell viability (log2),[3],0.0178
same,cell viability (log2),[4],0.0125
CC(C)CCCCCOC(=O)COc1ccc(Cl)cc1Cl,cell viability (log2),[1],0.0385
same,cell viability (log2),[2],0.102
same,cell viability (log2),[3],0.111
same,cell viability (log2),[4],-0.0211
CC1(C)C2CC(=O)[C@]3(C)C(CC[C@@]4(C)[C@H](C(=O)O)OC(=O)C5OC543)[C@@]2(C)[C@@H](O)C[C@H]1O (stereo partly specified),cell viability (log2),[1],0.0536
same,cell viability (log2),[2],0.0574
same,cell viability (log2),[3],0.0836
same,cell viability (log2),[4],0.107
Cc1cc(N2CCN(c3ncccn3)CC2)n2c(nc3ccccc32)c1C#N,cell viability (log2),[1],0.119
same,cell viability (log2),[2],0.0784
same,cell viability (log2),[3],0.108
same,cell viability (log2),[4],0.0845
CC1(COc2ccc3c(c2)ncn3-c2ccc3cccc(N4CCC(N)CC4)c3n2)COC1,cell viability (log2),"0.103 µM, library screen: screen3, EWS-FLI1 expression: high (no doxycycline)",-0.0477
same,cell viability (log2),"0.103 µM, library screen: screen3, EWS-FLI1 expression: low (doxycycline-induced shRNA knockdown)",-0.0112
same,cell viability (log2),"0.308 µM, library screen: screen3, EWS-FLI1 expression: high (no doxycycline)",0.0251
same,cell viability (log2),"0.308 µM, library screen: screen3, EWS-FLI1 expression: low (doxycycline-induced shRNA knockdown)",0.0104
same,cell viability (log2),"0.926 µM, library screen: screen3, EWS-FLI1 expression: high (no doxycycline)",0.0241
same,cell viability (log2),"0.926 µM, library screen: screen3, EWS-FLI1 expression: low (doxycycline-induced shRNA knockdown)",0.0302
same,cell viability (log2),"2.8 µM, library screen: screen3, EWS-FLI1 expression: high (no doxycycline)",0.0311
same,cell viability (log2),"2.8 µM, library screen: screen3, EWS-FLI1 expression: low (doxycycline-induced shRNA knockdown)",0.0382
same,cell viability (log2),"8.3 µM, library screen: screen3, EWS-FLI1 expression: high (no doxycycline)",-0.22 (active)
same,cell viability (log2),"8.3 µM, library screen: screen3, EWS-FLI1 expression: low (doxycycline-induced shRNA knockdown)",-0.0084
same,cell viability (log2),"25 µM, library screen: screen3, EWS-FLI1 expression: high (no doxycycline)",-1.66 (active)
same,cell viability (log2),"25 µM, library screen: screen3, EWS-FLI1 expression: low (doxycycline-induced shRNA knockdown)",-0.632 (active)
COc1ccc(OC)c(CN2CCN(Cc3ccccc3F)CC2)c1,cell viability (log2),[1],0.0715
same,cell viability (log2),[2],0.0693
same,cell viability (log2),[3],0.123
same,cell viability (log2),[4],0.0288
C=C1C2CCC3(C)C(c4ccoc4)OC(=O)CC13OC1CC(=O)C(C)(C)C(CC(=O)OC)C12C (stereo unspecified),cell viability (log2),[1],0.0862
same,cell viability (log2),[2],0.067
same,cell viability (log2),[3],0.0511
same,cell viability (log2),[4],0.0888
O=c1cc([C@H]2Oc3cc(O)cc(O)c3C[C@H]2O)cc2c([C@H]3Oc4cc(O)cc(O)c4C[C@H]3O)cc(O)c(O)c2c1O,cell viability (log2),[1],0.0869
same,cell viability (log2),[2],0.0834
same,cell viability (log2),[3],0.134
same,cell viability (log2),[4],0.162
C[n+]1cc2c3c(ccc2c2ccc4cc5c(cc4c21)OCO5)OCO3,cell viability (log2),"0.025 µM, library screen: screen2, EWS-FLI1 expression: high (no doxycycline)",0.0722
same,cell viability (log2),"0.025 µM, library screen: screen2, EWS-FLI1 expression: low (doxycycline-induced shRNA knockdown)",0.0049
same,cell viability (log2),[1],0.0872
same,cell viability (log2),[2],0.0117
same,cell viability (log2),[5],0.116
same,cell viability (log2),[6],0.0651
same,cell viability (log2),[3],-0.232 (active)
same,cell viability (log2),[4],-0.0123
same,cell viability (log2),[7],-0.101 (active)
same,cell viability (log2),[8],-0.0563
same,cell viability (log2),"25 µM, library screen: screen2, EWS-FLI1 expression: high (no doxycycline)",-4.23 (active)
same,cell viability (log2),"25 µM, library screen: screen2, EWS-FLI1 expression: low (doxycycline-induced shRNA knockdown)",-4.28 (active)
COc1ccc(C(=O)C=Cc2ccccc2)cc1,cell viability (log2),[1],0.0817
same,cell viability (log2),[2],0.0563
same,cell viability (log2),[3],0.0612
same,cell viability (log2),[4],0.0356
CC(C)=CC1C(CO)C1(C)C (stereo unspecified),cell viability (log2),[1],0.105
same,cell viability (log2),[2],0.00359
same,cell viability (log2),[3],0.117
same,cell viability (log2),[4],0.123
CCOC(=O)c1sc(C)c2c(=O)n(C3CCCCC3)cnc12,cell viability (log2),[1],0.0769
same,cell viability (log2),[2],0.0757
same,cell viability (log2),[3],0.067
same,cell viability (log2),[4],-0.0142
Cc1ccc(S(=O)(=O)/C=C/C#N)cc1,cell viability (log2),"0.025 µM, library screen: screen1, EWS-FLI1 expression: high (no doxycycline)",0.231
same,cell viability (log2),"0.025 µM, library screen: screen1, EWS-FLI1 expression: low (doxycycline-induced shRNA knockdown)",-0.0315
same,cell viability (log2),[1],0.131
same,cell viability (log2),[2],0.0518
same,cell viability (log2),[5],0.14
same,cell viability (log2),[6],-0.0223
same,cell viability (log2),[3],-0.841 (active)
same,cell viability (log2),[4],-0.123
same,cell viability (log2),[7],-0.102 (active)
same,cell viability (log2),[8],0.0315
same,cell viability (log2),"25 µM, library screen: screen1, EWS-FLI1 expression: high (no doxycycline)",-3.58 (active)
same,cell viability (log2),"25 µM, library screen: screen1, EWS-FLI1 expression: low (doxycycline-induced shRNA knockdown)",-2.12 (active)
CC(C)(C)c1ccc(S(=O)(=O)/C=C/C#N)cc1,cell viability (log2),[5],0.205
same,cell viability (log2),[6],0.163
same,cell viability (log2),[7],-0.121 (active)
same,cell viability (log2),[8],0.0273
C[C@@H](Oc1ccccc1)C(=O)N[C@@H]1C(=O)N2[C@@H]1SC(C)(C)[C@@H]2C(=O)O,cell viability (log2),[1],0.0816
same,cell viability (log2),[2],0.0301
same,cell viability (log2),[3],0.188
same,cell viability (log2),[4],0.189
CC1=C[C@@H]2[C@@H](CC1)[C@](C)(O)CC[C@H]2C(C)C,cell viability (log2),[1],0.0888
same,cell viability (log2),[2],0.0211
same,cell viability (log2),[3],0.101
same,cell viability (log2),[4],0.102
C=C1C2CC[C@@]3(C)[C@H](c4ccoc4)OC(=O)C[C@]13O[C@H]1C[C@H](OC(C)=O)C(C)(C)[C@H](CC(=O)OC)[C@@]21C,cell viability (log2),[1],0.122
same,cell viability (log2),[2],0.0225
same,cell viability (log2),[3],0.146
same,cell viability (log2),[4],0.192
Cc1onc(-c2c(Cl)cccc2Cl)c1C(=O)Nc1ccc(Br)cc1F,cell viability (log2),[1],0.112
same,cell viability (log2),[2],0.103
same,cell viability (log2),[3],0.116
same,cell viability (log2),[4],0.0234
O=C(O)/C=C/c1ccc(O)c(O)c1,cell viability (log2),[1],0.082
same,cell viability (log2),[2],-0.0191
same,cell viability (log2),[5],0.181
same,cell viability (log2),[6],0.126
same,cell viability (log2),[3],0.109
same,cell viability (log2),[4],0.0871
same,cell viability (log2),[7],0.0522
same,cell viability (log2),[8],0.0284
O=C(/C=C/c1ccc(O)c(O)c1)O[C@H](Cc1ccc(O)c(O)c1)C(=O)O,cell viability (log2),[1],0.0508
same,cell viability (log2),[2],0.0752
same,cell viability (log2),[3],0.0833
same,cell viability (log2),[4],0.158
O=C(/C=C/c1ccc(O)c(O)c1)OCCc1ccccc1,cell viability (log2),[5],0.197
same,cell viability (log2),[6],0.0712
same,cell viability (log2),[7],-0.129 (active)
same,cell viability (log2),[8],0.0968
